Measurements from the supplement of paper PMC10849652.
Targets with a hit are over-represented here; the source holds about 7,900 in all. About 0.6% of all pairs of compound and target were hits. Values without a mark were called inactive.

How the values were obtained:
Test in all cases: log2 fold change, soluble protein after heating vs DMSO (PISA); higher = thermal stabilisation; K562 cells, 10 uM, 30 min; active = over 0.2 and 3.5 SD of the protein, either way, in both replicates (recomputed)
[1] = compound: C1COCCN1CCN2C3=CC=CC=C3N=C2NC(=O)C4=CC(=CC=C4)[N+](=O)[O-] [IRAK-1-4 Inhibitor I]
How it was run: (§1)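 K562 cells at 2×10^6 cells/mL were treated for 30 min with 10 μM compound, and aliquots were heated for 3 min over 48°C-58°C before pooling. Extraction used PBS with 0.5% NP-40 at 4°C, and soluble protein was the supernatant after 21,000xg for 90 min, measured by TMTpro 16plex LC-MS/MS with channel sums equalised. Thermal stability values, relative to control samples and from duplicates, are log2 fold changes.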

[2] = compound: C=CC(=O)N1CCC[C@@H](n2nc(-c3ccc(Oc4ccccc4)cc3)c3c(N)ncnc32)C1 [ibrutinib]
How it was run: as §1

[3] = compound: CC(=O)c1cnc2ccc(-c3cc(Cl)c(O)c(Cl)c3)nc2c1N[C@H]1CC[C@H](CN(C)C)CC1
How it was run: as §1

[4] = compound: CC(C)(C)Cn1c(N)nc2ccc(-c3[nH]c(C(C)(C)C)nc3-c3ccc(F)cc3)nc21 [ralimetinib]
How it was run: as §1

[5] = compound: CC(C)(O)CC(=O)NCCn1ccc2ncnc(Nc3ccc(Oc4cccc(C(F)(F)F)c4)c(Cl)c3)c21
How it was run: as §1

[6] = compound: CC(C)C1=C2N=C(C=C(N2N=C1)NCC3=CC=CC=C3)NCCCCCCN
How it was run: as §1

[7] = compound: CC(C)C[C@@H](C=O)NC(=O)[C@H](CC(C)C)NC(=O)[C@H](CC(C)C)NC(=O)OCc1ccccc1
How it was run: as §1

[8] = compound: CC(C)N(C[C@H]1O[C@@H](n2cnc3c(N)ncnc32)[C@H](O)[C@@H]1O)[C@H]1C[C@@H](CCc2nc3cc(C(C)(C)C)ccc3[nH]2)C1 [pinometostat]
How it was run: as §1

[9] = compound: CC1=C(C(CC(=O)N1)C2=CC=C(C=C2)C(F)(F)F)C(=O)NC3=C(C=C4C(=C3)C=NN4)F
How it was run: as §1

[10] = compound: CC1=C(C2=C(C=C1)C(=O)C3=CC=CC=C3N2CCCN)C
How it was run: as §1

[11] = compound: CC1=C(C=C(C=C1)NC(=O)C2=CC(=CC=C2)C(C)(C)C#N)NC3=CC4=C(C=C3)N=CN(C4=O)C
How it was run: as §1

[12] = compound: CC1=C(C=C(C=C1)NC(=O)C2=CC(=CC=C2)N(C)C)NC(=O)C3=CC=C(C=C3)O
How it was run: as §1

[13] = compound: CC1=CC=C(C=C1)SC2=C3C=C(SC3=CN=C2)C(=O)N
How it was run: as §1

[14] = compound: CC1=NC(=CC=C1)C2=C(N=C(N2)C(C)(C)C)C3=CC4=NC=CN=C4C=C3
How it was run: as §1

[15] = compound: CCCCN(Cc1ccc(C(=O)NO)cc1)C(=O)Nc1ccccc1 [Nexturastat A]
How it was run: as §1

[16] = compound: CCCS(=O)(=O)Nc1ccc(F)c(C(=O)c2c[nH]c3ncc(-c4ccc(Cl)cc4)cc23)c1F [vemurafenib]
How it was run: as §1

[17] = compound: CCCS(=O)(=O)Nc1ccc(F)c(C(=O)c2c[nH]c3ncc(Cl)cc23)c1F
How it was run: as §1

[18] = compound: CCCc1cc(C)[nH]c(=O)c1CNC(=O)c1cc(-c2ccnc(N3CCN(C)CC3)c2)cc2c1cnn2C(C)C
How it was run: as §1

[19] = compound: CCN(CC)Cc1ccc2cc(COC(=O)Nc3ccc(C(=O)NO)cc3)ccc2c1 [givinostat]
How it was run: as §1

[20] = compound: CCN(CCCOc1ccc2c(Nc3cc(CC(=O)Nc4cccc(F)c4)[nH]n3)ncnc2c1)CCOP(=O)(O)O [barasertib]
How it was run: as §1

Chain of UniProt Q96F86 (Q96F86 whole entry, looked up): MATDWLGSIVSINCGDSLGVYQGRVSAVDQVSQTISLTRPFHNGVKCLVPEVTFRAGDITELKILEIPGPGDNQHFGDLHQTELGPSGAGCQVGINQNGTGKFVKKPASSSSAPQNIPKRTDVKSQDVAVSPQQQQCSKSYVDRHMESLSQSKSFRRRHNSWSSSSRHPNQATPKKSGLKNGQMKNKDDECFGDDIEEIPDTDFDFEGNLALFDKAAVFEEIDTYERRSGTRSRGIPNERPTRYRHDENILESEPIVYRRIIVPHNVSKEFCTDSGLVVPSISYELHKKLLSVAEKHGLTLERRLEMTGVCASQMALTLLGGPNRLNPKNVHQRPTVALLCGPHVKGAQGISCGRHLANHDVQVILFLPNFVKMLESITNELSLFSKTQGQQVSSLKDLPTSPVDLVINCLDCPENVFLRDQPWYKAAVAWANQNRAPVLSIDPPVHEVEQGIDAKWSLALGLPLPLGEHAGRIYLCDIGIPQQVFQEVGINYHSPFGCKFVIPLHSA
Chain of UniProt P98082 (P98082 whole entry, looked up): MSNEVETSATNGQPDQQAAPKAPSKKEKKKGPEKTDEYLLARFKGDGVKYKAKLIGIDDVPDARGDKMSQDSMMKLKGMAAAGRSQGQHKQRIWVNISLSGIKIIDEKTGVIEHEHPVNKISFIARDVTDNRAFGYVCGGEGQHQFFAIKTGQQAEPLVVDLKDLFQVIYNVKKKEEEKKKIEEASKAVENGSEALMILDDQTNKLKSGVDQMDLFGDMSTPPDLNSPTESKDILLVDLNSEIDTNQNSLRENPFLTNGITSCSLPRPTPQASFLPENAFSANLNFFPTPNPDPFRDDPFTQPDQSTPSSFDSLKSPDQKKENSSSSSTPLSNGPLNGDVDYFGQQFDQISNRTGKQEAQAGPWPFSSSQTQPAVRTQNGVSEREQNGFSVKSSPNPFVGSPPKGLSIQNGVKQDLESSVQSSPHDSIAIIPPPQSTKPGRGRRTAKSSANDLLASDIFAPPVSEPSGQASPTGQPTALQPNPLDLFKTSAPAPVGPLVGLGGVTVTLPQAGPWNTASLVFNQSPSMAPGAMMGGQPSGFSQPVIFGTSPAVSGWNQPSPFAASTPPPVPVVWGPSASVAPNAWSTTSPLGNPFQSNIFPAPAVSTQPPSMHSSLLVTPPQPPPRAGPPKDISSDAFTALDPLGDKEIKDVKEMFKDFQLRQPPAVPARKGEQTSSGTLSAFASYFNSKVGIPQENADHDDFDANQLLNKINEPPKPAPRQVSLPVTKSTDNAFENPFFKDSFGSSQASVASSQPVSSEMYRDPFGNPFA
Chain of UniProt Q5W0V3 (Q5W0V3 whole entry, looked up): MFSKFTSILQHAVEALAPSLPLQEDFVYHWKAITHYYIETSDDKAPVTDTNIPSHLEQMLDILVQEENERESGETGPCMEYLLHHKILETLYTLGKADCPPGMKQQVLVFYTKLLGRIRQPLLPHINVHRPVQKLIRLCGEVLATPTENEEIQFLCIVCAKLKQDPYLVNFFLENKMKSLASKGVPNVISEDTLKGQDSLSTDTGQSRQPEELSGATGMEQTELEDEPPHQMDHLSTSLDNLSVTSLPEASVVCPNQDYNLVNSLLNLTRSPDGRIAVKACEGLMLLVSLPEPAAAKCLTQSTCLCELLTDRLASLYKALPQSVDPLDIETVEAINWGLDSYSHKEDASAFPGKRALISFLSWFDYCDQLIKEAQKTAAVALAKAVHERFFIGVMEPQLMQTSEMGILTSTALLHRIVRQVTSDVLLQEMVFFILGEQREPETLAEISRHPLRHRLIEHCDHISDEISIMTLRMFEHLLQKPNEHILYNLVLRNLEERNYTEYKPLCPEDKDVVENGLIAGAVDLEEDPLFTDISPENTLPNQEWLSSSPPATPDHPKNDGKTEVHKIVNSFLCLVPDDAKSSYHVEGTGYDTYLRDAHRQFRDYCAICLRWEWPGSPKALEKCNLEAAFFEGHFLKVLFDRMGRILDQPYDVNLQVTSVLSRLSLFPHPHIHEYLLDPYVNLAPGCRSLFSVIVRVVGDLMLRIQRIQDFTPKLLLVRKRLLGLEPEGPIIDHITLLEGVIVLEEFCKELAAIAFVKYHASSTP
Chain of UniProt Q9BW60 (Q9BW60 whole entry, looked up): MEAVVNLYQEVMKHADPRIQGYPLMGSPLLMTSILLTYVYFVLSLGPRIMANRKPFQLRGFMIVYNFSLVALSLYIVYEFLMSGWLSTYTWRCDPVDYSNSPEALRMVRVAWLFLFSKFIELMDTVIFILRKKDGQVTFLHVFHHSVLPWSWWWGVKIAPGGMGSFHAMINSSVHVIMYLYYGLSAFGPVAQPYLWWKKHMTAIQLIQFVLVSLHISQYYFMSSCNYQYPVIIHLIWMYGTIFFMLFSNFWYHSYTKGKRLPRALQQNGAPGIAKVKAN
Chain of UniProt P09622 (P09622 whole entry, looked up): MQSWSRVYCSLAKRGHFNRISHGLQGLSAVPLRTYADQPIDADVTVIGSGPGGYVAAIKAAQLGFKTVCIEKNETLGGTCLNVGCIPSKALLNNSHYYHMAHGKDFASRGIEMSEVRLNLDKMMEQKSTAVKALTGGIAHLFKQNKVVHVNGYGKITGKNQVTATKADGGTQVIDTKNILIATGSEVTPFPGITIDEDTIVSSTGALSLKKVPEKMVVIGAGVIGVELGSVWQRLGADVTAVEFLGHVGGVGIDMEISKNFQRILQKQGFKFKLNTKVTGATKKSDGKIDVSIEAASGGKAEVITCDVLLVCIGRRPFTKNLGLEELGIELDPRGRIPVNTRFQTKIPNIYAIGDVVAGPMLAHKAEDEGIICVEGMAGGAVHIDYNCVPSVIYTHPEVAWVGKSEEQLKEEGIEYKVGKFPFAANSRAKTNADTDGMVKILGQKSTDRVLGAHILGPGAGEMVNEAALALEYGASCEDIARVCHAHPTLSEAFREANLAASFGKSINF
Chain of UniProt Q9NQI0 (Q9NQI0 whole entry, looked up): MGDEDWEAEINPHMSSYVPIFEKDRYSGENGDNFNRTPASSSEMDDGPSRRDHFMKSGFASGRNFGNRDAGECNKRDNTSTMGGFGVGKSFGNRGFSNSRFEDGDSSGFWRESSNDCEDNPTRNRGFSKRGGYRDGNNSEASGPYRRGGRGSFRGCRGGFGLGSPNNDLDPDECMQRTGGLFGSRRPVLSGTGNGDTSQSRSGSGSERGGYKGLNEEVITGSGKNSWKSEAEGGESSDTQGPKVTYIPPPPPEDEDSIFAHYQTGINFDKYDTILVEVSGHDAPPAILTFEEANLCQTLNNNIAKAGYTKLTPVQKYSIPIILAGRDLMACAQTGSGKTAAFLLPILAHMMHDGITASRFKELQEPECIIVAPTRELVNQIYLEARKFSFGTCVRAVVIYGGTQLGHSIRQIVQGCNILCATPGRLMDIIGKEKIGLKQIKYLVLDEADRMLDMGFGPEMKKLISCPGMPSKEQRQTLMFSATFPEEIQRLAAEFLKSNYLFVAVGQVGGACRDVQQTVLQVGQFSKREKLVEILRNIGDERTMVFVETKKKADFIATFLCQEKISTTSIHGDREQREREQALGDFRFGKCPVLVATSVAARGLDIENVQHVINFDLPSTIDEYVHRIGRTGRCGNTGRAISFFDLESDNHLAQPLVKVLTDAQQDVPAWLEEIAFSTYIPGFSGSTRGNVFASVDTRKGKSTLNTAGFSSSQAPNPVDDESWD
Chain of UniProt Q6UX04 (Q6UX04 whole entry, looked up): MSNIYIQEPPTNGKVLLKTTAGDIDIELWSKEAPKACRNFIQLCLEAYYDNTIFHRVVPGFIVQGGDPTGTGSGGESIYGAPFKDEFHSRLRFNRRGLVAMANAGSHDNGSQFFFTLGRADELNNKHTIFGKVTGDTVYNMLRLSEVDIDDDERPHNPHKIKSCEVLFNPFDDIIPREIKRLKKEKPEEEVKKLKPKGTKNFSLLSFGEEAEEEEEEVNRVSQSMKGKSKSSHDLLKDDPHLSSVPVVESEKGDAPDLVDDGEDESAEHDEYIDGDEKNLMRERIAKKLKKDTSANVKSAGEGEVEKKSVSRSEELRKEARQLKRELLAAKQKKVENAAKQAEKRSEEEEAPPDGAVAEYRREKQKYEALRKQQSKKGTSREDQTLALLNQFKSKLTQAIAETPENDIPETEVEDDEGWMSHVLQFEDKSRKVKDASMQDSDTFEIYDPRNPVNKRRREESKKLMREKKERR
Chain of UniProt Q15369 (Q15369 whole entry, looked up): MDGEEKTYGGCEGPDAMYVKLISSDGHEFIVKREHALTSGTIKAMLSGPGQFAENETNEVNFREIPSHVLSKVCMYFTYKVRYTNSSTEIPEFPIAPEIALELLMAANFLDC
Chain of UniProt Q8TAG9 (Q8TAG9 whole entry, looked up): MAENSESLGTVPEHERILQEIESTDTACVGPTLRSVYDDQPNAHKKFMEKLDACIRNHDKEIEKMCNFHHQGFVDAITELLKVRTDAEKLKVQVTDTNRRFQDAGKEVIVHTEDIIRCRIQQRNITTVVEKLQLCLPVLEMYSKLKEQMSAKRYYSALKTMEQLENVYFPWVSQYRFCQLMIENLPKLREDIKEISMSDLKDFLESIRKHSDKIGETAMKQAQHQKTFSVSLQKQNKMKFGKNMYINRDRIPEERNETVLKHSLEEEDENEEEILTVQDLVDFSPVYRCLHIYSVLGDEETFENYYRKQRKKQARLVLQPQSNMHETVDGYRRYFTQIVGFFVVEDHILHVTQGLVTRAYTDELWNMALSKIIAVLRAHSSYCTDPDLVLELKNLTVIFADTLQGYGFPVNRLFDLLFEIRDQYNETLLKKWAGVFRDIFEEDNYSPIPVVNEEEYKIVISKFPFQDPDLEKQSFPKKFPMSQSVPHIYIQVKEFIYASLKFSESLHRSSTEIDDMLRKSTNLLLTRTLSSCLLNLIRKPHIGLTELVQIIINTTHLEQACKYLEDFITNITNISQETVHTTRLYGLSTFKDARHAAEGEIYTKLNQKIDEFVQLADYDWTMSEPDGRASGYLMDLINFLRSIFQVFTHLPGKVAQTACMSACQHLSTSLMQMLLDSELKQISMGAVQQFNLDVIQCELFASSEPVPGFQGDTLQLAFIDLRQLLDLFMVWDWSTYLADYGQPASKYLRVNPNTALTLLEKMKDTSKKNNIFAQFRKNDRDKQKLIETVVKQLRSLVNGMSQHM

Target | log2 fold change [1] | log2 fold change [2] | log2 fold change [3] | log2 fold change [4] | log2 fold change [5] | log2 fold change [6] | log2 fold change [7] | log2 fold change [8] | log2 fold change [9] | log2 fold change [10] | log2 fold change [11] | log2 fold change [12] | log2 fold change [13] | log2 fold change [14] | log2 fold change [15] | log2 fold change [16] | log2 fold change [17] | log2 fold change [18] | log2 fold change [19] | log2 fold change [20]
EDC3 (UniProt Q96F86) | -0.029 | -0.082 | -0.643 (active) | 0.013 | -0.117 | -0.223 | 0.019 | 0.011 | 0.039 | -0.049 | -0.046 | 0.085 | 0.021 | 0.037 | 0.088 | 0.046 | 0.008 | 0.1 | 0.049 | 0.055
DDX4 (UniProt Q9NQI0) | -0.033 | -0.046 | -0.035 | -0.063 | 0.203 | 0.02 | 0.239 | 0.24 | 0.03 | 0.033 | -0.451 | 0.035 | -0.328 | -0.336 | 0.263 | -0.569 | -0.447 | 0.327 | 0.271 | -0.094
ELOC (UniProt Q15369) | 0.017 | -0.011 | -0.018 | -0.027 | -0.07 | -0.032 | -0.042 | 0.008 | 0.002 | 0.165 | 0.016 | -0.034 | 0.008 | 0.001 | -0.027 | 0.017 | 0.031 | 0 | -0.035 | 0.026
FAM160B1 (UniProt Q5W0V3) | 0.019 | 0.012 | 0.03 | 0.005 | -0.05 | -0.285 (active) | 0.019 | -0.019 | -0.036 | -0.051 | 0.033 | 0.128 | -0.019 | 0.051 | -0.023 | 0.149 | 0.034 | 0.014 | 0.016 | 0.109
F5 (UniProt P12259) | 0.006 | 0.064 | 0.003 | -0.042 | 0.168 | -0.088 | 0.001 | -0.016 | -0.017 | -0.129 | 0.056 | 0.036 | -0.027 | 0.011 | -0.04 | 0.066 | -0.016 | -0.036 | -0.01 | 0.034
CWC27 (UniProt Q6UX04) | -0.045 | -0.111 | -0.133 | 0.048 | -0.08 | 0.018 | -0.007 | -0.023 | -0.045 | 0.199 | -0.001 | -0.035 | 0.002 | 0.021 | -0.029 | 0.128 | 0.112 | 0.009 | 0.082 | 0.073
ELOVL1 (UniProt Q9BW60) | 0.079 | -0.006 | 0.018 | 0.029 | -0.197 | -0.628 (active) | 0.036 | 0.063 | 0.016 | 0.099 | -0.035 | -0.065 | 0.064 | 0.044 | 0.03 | -0.032 | 0.116 | -0.063 | 0.067 | 0.028
DAB2 (UniProt P98082) | -0.009 | 0.004 | -0.093 | 0.082 | -0.119 | -0.02 | 0.138 | 0.049 | -0.031 | -0.075 | 0.016 | 0.015 | -0.03 | -0.046 | 0.058 | -0.033 | 0.064 | 0.036 | 0.109 | 0.072
EED, A0A5F9ZI63 | -0.032 | -0.012 | -0.041 | 0.042 | 0.053 | 0.05 | 0.03 | 0.052 | -0.001 | 0.145 | 0.005 | -0.067 | -0.012 | -0.019 | 0.013 | -0.02 | 0.025 | -0.204 (active) | 0.082 | -0.038
EXOC6 (UniProt Q8TAG9) | -0.046 | -0.007 | -0.014 | 0.102 | -0.084 | -0.397 (active) | 0.042 | 0.056 | 0.158 | 0.032 | -0.054 | -0.028 | 0.104 | 0.032 | 0.133 | 0.104 | 0.022 | 0.009 | 0.075 | -0.018
EIF4G1 isoform 8 (UniProt Q04637) | -0.124 | -0.148 | -0.3 | 0.057 | -0.053 | -0.387 | 0.046 | 0.149 | 0.096 | 0.018 | -0.028 | -0.011 | 0.004 | 0.006 | 0.169 | 0.013 | 0.028 | 0.119 | 0.057 | 0.067
DLD (UniProt P09622) | 0.079 | 0.007 | 0.043 | -0.004 | -0.043 | -0.125 | -0.029 | 0.001 | 0.014 | -0.008 | -0.045 | 0.025 | 0.008 | 0.013 | -0.058 | -0.021 | -0.01 | 0.029 | -0.06 | 0
